Screening data deposited in PubChem BioAssay by National Center for Advancing Translational Sciences (NCATS).
A selection: hits, their analogues and other compounds. The true share with any hit is near 13%.
G9a block – qHTS Assay for Inhibitors of Histone Lysine Methyltransferase G9a | G9a H3K9 monomethylation, AlphaScreen, 2 h | Potency, µM (highest dose often 102 µM), actives largely listed as inhibitors | 350,000 compounds, 8.8% hits | AID 504332, 2011; further: nearly all actives have a fitted effect of over 75% in size
Target sequence (Q96KQ7 913-1193 limits assumed): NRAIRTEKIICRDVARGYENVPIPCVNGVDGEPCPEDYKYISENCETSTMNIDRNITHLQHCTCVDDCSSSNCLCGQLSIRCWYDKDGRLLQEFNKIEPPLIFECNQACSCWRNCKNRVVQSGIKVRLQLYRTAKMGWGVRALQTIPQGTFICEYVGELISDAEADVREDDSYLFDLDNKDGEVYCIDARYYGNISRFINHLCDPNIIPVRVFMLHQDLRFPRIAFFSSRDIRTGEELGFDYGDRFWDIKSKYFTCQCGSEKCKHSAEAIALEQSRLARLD
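Compounds were preincubated with 20 nM G9a for 15 min, after which biotinylated H3K9 peptide (500 nM) and SAM (20 uM) started a 2 h room-temperature reaction. Monomethylated product was quantified by antibody-based AlphaScreen chemiluminescence.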
miR-21 act – qHTS Assay for Modulators of miRNAs and/orActivators of miR-21 | HeLa miR-21 FLuc reporter, luciferase, 48 h | Potency, µM (doses to about 38.3 µM), usual class: activators | 340,000 tested, under 10 active;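 further: miR-21 action dims this reporter so a rising signal means less miR-21 action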
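HeLa cells stably expressing CMV-driven firefly luciferase with a downstream miR-21 binding sequence, endogenously expressing miR-21, were treated with titrations (up to about 40uM final) for 48 hours at 37 degree Celsius. Luciferase luminescence was read after lysis.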
ALDH1A1 inh – qHTS Assay for Inhibitors of Aldehyde Dehydrogenase 1 (ALDH1A1); Purified ALDH1A1, NADH fluorescence, propionaldehyde substrate; Potency, µM (top dose mostly 75.3 µM), usual class: inhibitors; 220,000 compounds, 7.3% hits; AID 1030, 2008; active means well fitted inhibition curve with a large enough effect, not every such curve was filed as active; inconclusive means small, poorly fitted or top-dose-only effect, or another doubt; inactive means no such curve, though single readings can be large or run the other way
JMJD2E inh – qHTS Assay for Inhibitors of Human Jumonji Domain Containing 2E (JMJD2E). JMJD2E catalytic domain, FDH-coupled NADH fluorescence (FDH is formaldehyde dehydrogenase). Lysine-specific demethylase 4E (Homo sapiens), B2RXH2. Potency, µM (highest dose often 57.1 µM), hits mostly inhibitors. 230,000 compounds, 1.6% hits; active means well fitted inhibition curve with a large enough effect, not every such curve was filed as active; inconclusive means small, poorly fitted or top-dose-only effect, or another doubt; inactive means no such curve, though single readings can be large or run the other way; further: nearly all actives have a fitted effect of over 50% in size
Target sequence (B2RXH2 1-337 limits assumed): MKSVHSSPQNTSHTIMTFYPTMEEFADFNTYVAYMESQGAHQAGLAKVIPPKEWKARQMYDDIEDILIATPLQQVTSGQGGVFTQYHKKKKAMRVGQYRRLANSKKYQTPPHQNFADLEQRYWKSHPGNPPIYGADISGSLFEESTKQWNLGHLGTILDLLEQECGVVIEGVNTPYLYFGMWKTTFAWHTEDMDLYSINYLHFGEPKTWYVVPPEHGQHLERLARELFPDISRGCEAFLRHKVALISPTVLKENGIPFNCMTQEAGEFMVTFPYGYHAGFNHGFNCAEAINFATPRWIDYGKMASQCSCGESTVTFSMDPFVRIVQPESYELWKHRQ
LMNA splice mod – qHTS Assay for Modulators of Lamin A Splicing; HeLa LMNA splicing GFP/RFP minigene ratio, 48 h; 200,000 compounds, 0.01% hits; Potency, µM (titrated, usually from 46.1 µM), actives largely listed as inhibitors; active means well fitted inhibition curve with a large enough effect in the signal ratio, with a control signal flat, not every such curve was filed as active; inconclusive means small, poorly fitted or top-dose-only effect, or effect the other way, or a change in a side signal; the % refers to the signal ratio
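S3 HeLa stable clones carrying a lamin A-EGFP splicing minigene plus DsRed2 were seeded at 600 cells/well in Opti-MEM with 2% FBS, pin-dosed and incubated 48 h at 37°C. Acumen cytometry (488 nm) gave the GFP/RFP total-intensity ratio.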
Sfp inh – qHTS Assay for Inhibitors of Bacillus subtilis Sfp phosphopantetheinyl transferase (PPTase). Potency, µM, usual class: inhibitors. AID 1490, 2009. 310,000 compounds, 3.5% hits. 4'-phosphopantetheinyl transferase ffp (Bacillus subtilis), Q9F4F7. Biochemical Sfp PPTase activity, qHTS;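 further: the enzyme is Sfp with the accession as filed and its product quenches rhodamine fluorescence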
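Step 1, compound plus 15 nM Sfp-PPTase, 15 min, room temperature. Step 2, add rhodamine-CoA (5 uM) and BHQ-2-YbbR (12.5 uM). Step 3, read 525/598 nm fluorescence at 0 and 30 min.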
Of the large screens only hits and unclear results are named; the others gave an inactive call; ! = not active in a repeat. Unless noted, the call rests on the fitted dose curve; in most records, active means well fitted curve in the direction sought with a large enough effect; inconclusive means small, poorly fitted or top-dose-only effect, or another doubt; inactive means no such curve, though single readings can be large; an effect the other way counts as inactive or inconclusive.

Cc1ccc(C(=O)CN(Cc2ccccc2)C2=NCCS2)cc1	G9a block inconclusive, ALDH1A1 inh 20µM
COc1ccc(NC(=S)Nc2ccc(C)c(Cl)c2)cc1OC	ALDH1A1 inh inconclusive (no result: LMNA splice mod)
CCc1ccc(NC(=O)C(=O)NCCN2CCN(C(=O)c3ccco3)CC2)cc1	G9a block inconclusive, ALDH1A1 inh 22.4µM
CCOc1ccc2c(c1)C(C)=CC(C)(C)N2	G9a block 8.91µM!, ALDH1A1 inh inconclusive, JMJD2E inh inconclusive, LMNA splice mod inconclusive, Sfp inh inconclusive (no result: miR-21 act)
CCC(=O)N1CCCc2cc(S(=O)(=O)N3CCCc4ccccc43)ccc21	ALDH1A1 inh 17.8µM, LMNA splice mod inconclusive
O=C(O)Cn1c(-c2ccccc2)nc2ccccc21	G9a block 40µM, JMJD2E inh inconclusive
CSc1nc(Cl)c(Cc2ccc(OC(C)C)cc2)c(N(C)C)n1	LMNA splice mod inconclusive
Cc1ccc2occ(CC(=O)Nc3ccc(Cl)c(C(F)(F)F)c3)c2c1	miR-21 act inconclusive (no result: ALDH1A1 inh, JMJD2E inh, LMNA splice mod, Sfp inh)
CCCCC(=O)NC1CC(=O)N(c2ccc3c(c2)OCCO3)C1 (configuration not stated)	LMNA splice mod inconclusive (no result: ALDH1A1 inh, JMJD2E inh, Sfp inh)
CCOC(=O)/C=C/C(=O)Nc1ccc(S(=O)(=O)N2CCCCCC2)cc1	ALDH1A1 inh 3.55µM, LMNA splice mod inconclusive (no result: G9a block)
N#Cc1c(NC(=O)CSc2n[nH]c(Cc3ccccc3)n2)oc(-c2ccccc2)c1-c1ccccc1	G9a block 3.55µM, ALDH1A1 inh inconclusive, LMNA splice mod inconclusive
[N-]=[N+]=CC(=O)CCCN1C(=O)c2ccccc2C1=O	ALDH1A1 inh 10µM
O=c1cc2c(=O)oc3cc(O)c(O)oc3c2c(O)c1O	JMJD2E inh 3.98µM, Sfp inh 5.01µM (no result: G9a block)
O=C1NC(c2ccc(-c3ccccc3[N+](=O)[O-])o2)C(C(=O)c2ccc(F)cc2)C(O)(C(F)(F)F)N1 (configuration not stated)	G9a block inconclusive, ALDH1A1 inh inconclusive, LMNA splice mod inconclusive
COc1ccc(NC(=O)C/C(C)=N/NC(=O)c2cnccn2)c(OC)c1	Sfp inh inconclusive (no result: ALDH1A1 inh, JMJD2E inh, LMNA splice mod)
O=S(=O)(Nc1ccncc1)c1ccccc1	G9a block 50.1µM
CCOC(=O)c1c(C)n(S(=O)(=O)c2ccc(C)cc2)c2ccc(O)c(C(=O)O)c12	none (no result: ALDH1A1 inh, JMJD2E inh, LMNA splice mod)
CCC(=O)NC(=S)Nc1ccc(S(=O)(=O)N2CCN(C)CC2)cc1	none
COc1c2c(c3c(c1CCC(=O)O)OC(C)(C)C=C3)OC(C)(C)C=C2	none (no result: G9a block, miR-21 act, JMJD2E inh, LMNA splice mod, Sfp inh)
NNc1nc(-c2ccccc2)cs1	G9a block 22µM
CN(Cc1ccccc1)S(=O)(=O)c1ccc(NC(=S)NC(=O)C(C)(C)C)cc1	G9a block 3.16µM, ALDH1A1 inh 12.6µM
CCOc1cc(C2C(C(=O)OC)=C(C)NC3=C2C(=O)c2ccccc23)cc(Br)c1OCC (configuration not stated)	G9a block 10µM (no result: ALDH1A1 inh, JMJD2E inh, LMNA splice mod, Sfp inh)
Cc1c(Nc2cc(Cl)c3nonc3c2[N+](=O)[O-])c(=O)n(-c2ccccc2)n1C	G9a block 7.08µM, miR-21 act inconclusive, Sfp inh inconclusive (no result: LMNA splice mod)
O=C(Nc1cc(Cl)cc(Cl)c1)c1ccc(F)c(S(=O)(=O)N2CCN(c3ccccc3F)CC2)c1	none (no result: ALDH1A1 inh, JMJD2E inh, Sfp inh)
CC1C/C(=C/c2cccn2C)C(=O)/C(=C/c2cccn2C)C1 (configuration not stated)	G9a block inconclusive, ALDH1A1 inh 3.55µM, JMJD2E inh inconclusive, LMNA splice mod inconclusive, Sfp inh inconclusive
COc1ccc(N(CC(=O)Nc2ccc3c(c2)OCO3)S(=O)(=O)c2c(C)nn(C)c2C)cc1	ALDH1A1 inh inconclusive
Cc1cc(NS(=O)(=O)c2ccc(NC(=O)COc3c(C)cc(Br)cc3C)cc2)no1	G9a block 56.2µM! (no result: ALDH1A1 inh, JMJD2E inh, LMNA splice mod)
Cc1ccn2c(c1)nc(=O)c1cc(S(=O)(=O)N3CCCCC3)ccc12	none (no result: ALDH1A1 inh, JMJD2E inh)
CC(C)(C)NC(=O)c1ccc2c(c1)C(=O)N(C1CCCCC1)C2=O	ALDH1A1 inh 2.82µM
CN(CCNC(=O)c1cc2c(=O)n(C)c3ccccc3c2n1C)Cc1ccccc1	G9a block 50.1µM, ALDH1A1 inh inconclusive, JMJD2E inh inconclusive
CCN(CC)CCN(C(=O)CCS(=O)(=O)c1ccccc1)c1nc2c(C)cc(C)cc2s1	G9a block 44.7µM (no result: ALDH1A1 inh, JMJD2E inh, LMNA splice mod)
CCC(C)Nc1nc2c(c(=O)[nH]c(=O)n2C)n1Cc1ccc(F)cc1 (configuration not stated)	none (no result: ALDH1A1 inh, JMJD2E inh, LMNA splice mod, Sfp inh)
S=C(Nc1cccc2ccccc12)NC1CCCCC1	G9a block 50.1µM, ALDH1A1 inh inconclusive, JMJD2E inh inconclusive
CCOC(=O)c1sc(N)c(C(=O)Nc2ccccc2)c1C	G9a block 10µM, ALDH1A1 inh 11µM, Sfp inh 20µM
O=C(Nc1n[nH]c(C(F)(F)F)n1)C1CC1	G9a block 50.1µM, LMNA splice mod inconclusive, Sfp inh inconclusive
O=S(=O)(Nc1ccc2c(c1)OCCO2)c1ccc(F)cc1	none
CN(C)CCOCCOc1ccc(Cl)cc1C(C)(C)C	G9a block 8.9µM, JMJD2E inh inconclusive
O=C(OCCCc1cc2ccccc2c(=O)o1)c1ccc2c(c1)OCO2	none (no result: miR-21 act, ALDH1A1 inh, JMJD2E inh, LMNA splice mod, Sfp inh)
CCN1CCN(S(=O)(=O)c2ccc(Cl)c(C(=O)N(C)C(c3ccccc3)c3ccccc3)c2)CC1	G9a block 8.9µM (no result: miR-21 act, ALDH1A1 inh, JMJD2E inh, LMNA splice mod, Sfp inh)
COc1ccc(C)c2sc(N(Cc3cccnc3)C(=O)C3CCCCC3)nc12	none (no result: ALDH1A1 inh, JMJD2E inh, Sfp inh)
CCNC(=S)NS(=O)(=O)c1ccc(Cl)cc1	G9a block inconclusive, ALDH1A1 inh inconclusive
O=C(CSc1ccc2nnc(CCNS(=O)(=O)c3ccccc3)n2n1)Nc1nc2ccccc2s1	ALDH1A1 inh 25.1µM, JMJD2E inh inconclusive, LMNA splice mod inconclusive
CCCN1Cc2cccc(C(=O)Nc3ccccc3C(=O)OC)c2C1=O	none (no result: ALDH1A1 inh, JMJD2E inh, LMNA splice mod, Sfp inh)
Cc1sc2nc(COC(=O)c3ccc(N4CCCC(C)C4)c([N+](=O)[O-])c3)[nH]c(=O)c2c1C (configuration not stated)	G9a block inconclusive, LMNA splice mod inconclusive
Cn1c(C(=O)NCCN2CCN(c3ccccc3F)CC2)cc2c(=O)n(C)c3ccccc3c21	G9a block 44.7µM, ALDH1A1 inh inconclusive
Cc1ccc2c(c1)c(/C=C/c1cc[n+](C)cc1)c(C)n2C	G9a block 45µM, miR-21 act inconclusive (no result: ALDH1A1 inh, JMJD2E inh, LMNA splice mod)
Cc1cc(NS(=O)(=O)c2ccc(NC(=S)NC(=O)c3ccc(F)cc3)cc2)no1	ALDH1A1 inh inconclusive
